Measured values as given in PubChem BioAssay (NCATS).
Inconclusive results are not listed. Active and inactive are the calls of the source. Unless noted, calls follow the shape of the dose curve; as a rule, active = well fitted inhibition curve with a large enough effect; inconclusive = small, poorly fitted or top-dose-only effect; inactive = flat fitted curve, though single readings scatter.

Key:
[1] = qHTS for identification of novel therapeutic agents for treatment of microphthalmiaassociated transcription factor (MiT) renal cell carcinoma (RCC) (AID 1963991; calls by dose curve); details: CellTiter-Glo, 48 h; for z-score: stronger effect = lower value; for Potency: active = Z-AUC below -0.8 in all three lines
How it was run: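 Three TFE3-fusion RCC lines (UOK109, UOK124, UOK145), 500 cells/well in complete medium, were treated with MIPE 4.0 compounds for 48 hours at 37 C. Viability was by CellTiter-Glo luminescence, normalized to DMSO (100%) and empty wells (0%); curves fitted over 11 concentrations.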

[2] = qHTS profiling for inhibitors of Plasmodium falciparum proliferation (AID 504749);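 as to activity, negative = inhibition: 0% = DMSO vehicle and full inhibition = artemisinin control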; as to all read-outs here: nearly all actives have a fitted effect of over 60% in size; details: P. falciparum in erythrocytes, SYBR Green DNA, 72 h; for activity, negative = inhibition: at 28.7 µM (top of the series)
How it was run: (§1)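 Readout was DNA-dye fluorescence from lysed cultures, ex 485/em 535 nm. Parasitized red cells had grown 72 h with compound; data scaled between 0.29 uM artemisinin and DMSO wells and corrected using vehicle-only plates.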

3D7 = test: as above; details: P. falciparum in erythrocytes, SYBR Green DNA, 72 h; series mostly up to 28.7 µM
How it was run: as §1

7G8 = test: as above; details: P. falciparum in erythrocytes, SYBR Green DNA, 72 h; series mostly up to 28.7 µM
How it was run: as §1

AA1029 = test: as above; details: P. falciparum in erythrocytes, SYBR Green DNA, 72 h; series mostly up to 28.7 µM
How it was run: as §1

AS120 = test: as above; details: P. falciparum in erythrocytes, SYBR Green DNA, 72 h; series mostly up to 28.7 µM
How it was run: as §1

[3] = TFE3-RCC UOK109 viability, measured here: UOK109 Z-AUC
[4] = TFE3-RCC viability, measured here: UOK124 Z-AUC
[5] = TFE3-RCC viability, measured here: UOK145 Z-AUC
Potency is read from the fitted curve at half-maximal effect.

CC(C)(O)[C@H]1CC[C@@](C)([C@H]2[C@@H](O)C[C@@]3(C)[C@@H]4C[C@H](O[C@@H]5O[C@H](CO)[C@@H](O)[C@H](O)[C@@H]5O)[C@H]5C(C)(C)[C@@H](O[C@@H]6OC[C@@H](O)[C@H](O)[C@@H]6O)CC[C@@]56C[C@@]46CC[C@]23C)O1
z-score [1, 3]: 0.913 | z-score [1, 4]: 0.41 | z-score [1, 5]: 0.699

CON=C(C(=O)N[C@@H]1C(=O)N2C(C(=O)O)=C(Cn3ccc(=N)n3CCO)CS[C@H]12)c1csc(N)n1
z-score [1, 3]: 1.44 | z-score [1, 4]: 0.0348 | z-score [1, 5]: 0.881

CCCCCCCCCCCCCCCC(=O)OC[C@@H](NC(=O)C(Cl)Cl)[C@H](O)c1ccc([N+](=O)[O-])cc1
z-score [1, 3]: 1.8 | z-score [1, 4]: 0.082 | z-score [1, 5]: 0.929

C[C@H]1C[C@H]2[C@@H]3CCC4=CC(=O)C=C[C@]4(C)[C@@H]3C(=O)C[C@]2(C)[C@@]1(O)C(=O)CO
z-score [1, 3]: 0.188 | z-score [1, 4]: 0.279 | z-score [1, 5]: 1.74

O=C(C=Cc1ccc(CN(CCO)CCc2c[nH]c3ccccc23)cc1)NO
Potency ([1]; TFE3-RCC UOK109 viability): 590 nM (active) | z-score [1, 3]: -1.47 | z-score [1, 4]: -3.24 | z-score [1, 5]: -1.37

CCCCCCCCCCCC(CC1OC(=O)C1CCCCCC)OC(=O)C(CC(C)C)NC=O (configuration not stated)
Potency ([2]; parasite line A): 355 nM (active) | Potency ([2]; parasite line B): 708 nM (active) | Potency (3D7): 1120 nM (active) | Potency (7G8): 2510 nM (active) | Potency (AA1029): 447 nM (active) | Potency (AS120): 316 nM (active)

COC(=O)[C@@H]1CC2=CC(=O)CC[C@]2(C)[C@@]23O[C@@H]2C[C@@]2(C)[C@H](CC[C@@]24CCC(=O)O4)[C@@H]13
z-score [1, 3]: 0.222 | z-score [1, 4]: 0.454 | z-score [1, 5]: 0.45

COc1ccc2c(c1OC)C(=O)OC2[C@H]1c2c(cc3c(c2OC)OCO3)CCN1C (some centres not stated)
activity, negative = inhibition ([2]; parasite line A): 5.64% (inactive) | activity, negative = inhibition ([2]; parasite line B): 5.33% (inactive) | Potency (3D7): inactive | Potency (7G8): inactive | Potency (AA1029): inactive | Potency (AS120): inactive

CC(=O)N[C@H]1[C@@H]([C@H](O)[C@H](O)CO)OC(C(=O)O)=C[C@@H]1N=C(N)N
z-score [1, 3]: 0.312 | z-score [1, 4]: 0.639 | z-score [1, 5]: 0.195

O=C1NC(=O)[C@@H](c2cn3c4c(cccc24)CCC3)[C@H]1c1c[nH]c2ccccc12
Potency ([1]; TFE3-RCC UOK109 viability): 935 nM (active) | z-score [1, 3]: -1.28 | z-score [1, 4]: -0.931 | z-score [1, 5]: -1.11

CCc1cnn2c(NCc3ccc[n+]([O-])c3)cc(N3CCCC[C@@H]3CCO)nc12
Potency ([1]; TFE3-RCC UOK109 viability): 59 nM (active) | z-score [1, 3]: -2.34 | z-score [1, 4]: -1.76 | z-score [1, 5]: -1.93

O=C(O)[C@H](CC(=O)N1C[C@@H]2CCCC[C@H]2C1)Cc1ccccc1
z-score [1, 3]: 0.946 | z-score [1, 4]: 0.446 | z-score [1, 5]: 0.344

CC(C)(C)[C@H](NC(=O)c1ccc(N)c(Cl)c1)C(=O)N1CCC[C@@H]1C(=O)N[C@H](C#N)CC(=O)O
z-score [1, 3]: 1.53 | z-score [1, 4]: 2.68 | z-score [1, 5]: 2.13

CC(=O)N[C@@H]1[C@H](O[C@@H]2c3ccc(c(Cl)c3)Oc3cc4cc(c3O[C@H]3O[C@H](CO)[C@@H](O)[C@H](O)[C@H]3NC(=O)CCCCCCCC(C)C)Oc3ccc(cc3Cl)C[C@H]3NC(=O)[C@H](N)c5ccc(O)c(c5)Oc5cc(O)cc(c5)[C@H](NC3=O)C(=O)N[C@H]4C(=O)N[C@H]3C(=O)N[C@@H]2C(=O)N[C@@H](C(=O)O)c2cc(O)cc(O[C@H]4O[C@H](CO)[C@@H](O)[C@H](O)[C@H]4O)c2-c2cc3ccc2O)O[C@H](CO)[C@@H](O)[C@@H]1O
z-score [1, 3]: 0.106 | z-score [1, 4]: 0.36 | z-score [1, 5]: 0.292

N[C@H]1CN(c2c(F)cc3c(=O)c(C(=O)O)cn(C4C[C@@H]4F)c3c2Cl)CC12CC2 (some centres not stated)
z-score [1, 3]: 0.717 | z-score [1, 4]: 1.4 | z-score [1, 5]: -0.145

C=C1CCC2[C@](C)(CO)C(O)CC[C@]2(C)C1CC=C1C(=O)OCC1O (some centres not stated)
z-score [1, 3]: 0.432 | z-score [1, 4]: -0.457 | z-score [1, 5]: 1.09

C[N+]1(C)[C@@H]2C[C@@H](OC(=O)C(O)(c3cccs3)c3cccs3)C[C@H]1[C@@H]1O[C@@H]12
z-score [1, 3]: 0.526 | z-score [1, 4]: 0.59 | z-score [1, 5]: 0.677

Cc1cn([C@@H]2O[C@H](CO)[C@@H](O)[C@H]2F)c(=O)[nH]c1=O
z-score [1, 3]: 0.17 | z-score [1, 4]: 0.993 | z-score [1, 5]: 0.494

Cc1ccc([N+](=O)[O-])cc1S(=O)(=O)N(C)N=Cc1cnc2ccc(Br)cn12
Potency ([1]; TFE3-RCC UOK109 viability): 23.5 nM (active) | z-score [1, 3]: -2.11 | z-score [1, 4]: -3.04 | z-score [1, 5]: -2.3

CC(=O)O[C@H]1C[C@@H]2CC[C@H]3[C@H]4C[C@H]([N+]5(C)CCCCC5)[C@@H](OC(C)=O)[C@@]4(C)CC[C@@H]3[C@@]2(C)C[C@H]1N1CCCCC1
z-score [1, 3]: 0.765 | z-score [1, 4]: 0.686 | z-score [1, 5]: -3.76

CN(N=O)C(=O)N[C@H]1C(O)OC(CO)[C@@H](O)[C@H]1O (some centres not stated)
z-score [1, 3]: 0.19 | z-score [1, 4]: 0.37 | z-score [1, 5]: -0.505

CN[C@@H]1C[C@H]2O[C@@](C)([C@H]1OC)n1c3ccccc3c3c4c(c5c6ccccc6n2c5c31)C(=O)N[C@H]4O
Potency ([1]; TFE3-RCC UOK109 viability): 1480 nM (active) | z-score [1, 3]: -1.4 | z-score [1, 4]: -2.32 | z-score [1, 5]: -1.88
